Active and inactive are the calls of the source.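 How the source made its calls: active means compound whose NMR saturation transfer difference test with menin is positive, showing direct binding to the protein; inactive means the rest.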
Molecular target: Menin (Homo sapiens) (UniProt O00255)
Test: Confirmation of Inhibitors Targeting the Menin-MLL Interaction in MLL Related Leukemias: NMR spectroscopy to verify direct binding of compounds to menin
Conditions: purified menin, NMR STD binding, 100 uM
From the text: qHTS Assay for Inhibitors Targeting the Menin-MLL Interaction in MLL Related Leukemias NIH Chemical Genomics Center [NCGC] NIH Molecular Libraries Probe Centers Network [MLPCN] MLPCN Grant: MH084875-01A1 Assay Submitter (PI): Jolanta Grembecka, Tomasz Cierpicki, University of Virginia Translocations of the MLL (Mixed Lineage Leukemia) gene are frequently found in human leukemias affecting both children and adults. Fusion of MLL to one of more than 60 genes results in generation of oncogenic proteins upregulating Hox genes, which are vital to blood cell development. Patients harboring fusion of the MLL gene suffer from aggressive leukemias and respond poorly to available therapies. All of the oncogenic fusion proteins have a preserved N-terminal fragment of MLL that has been identified to interact with menin. It has been recently discovered that association with menin is critical to the leukemogenic activity of the MLL fusion oncoproteins. Selective targeting of the menin-MLL interaction could provide an attractive therapeutic approach to develop novel drugs for MLL-related leukemias. Small molecules blocking the menin-MLL interaction should reverse the oncogenic potential of MLL fusion proteins. We have developed and optimized a fluorescence polarization-based assay for the identification of Menin-MLL inhibitors. The assay was run employing two different MLL-derived peptides. […]

Sequence of Menin (Homo sapiens) (O00255 whole entry, looked up): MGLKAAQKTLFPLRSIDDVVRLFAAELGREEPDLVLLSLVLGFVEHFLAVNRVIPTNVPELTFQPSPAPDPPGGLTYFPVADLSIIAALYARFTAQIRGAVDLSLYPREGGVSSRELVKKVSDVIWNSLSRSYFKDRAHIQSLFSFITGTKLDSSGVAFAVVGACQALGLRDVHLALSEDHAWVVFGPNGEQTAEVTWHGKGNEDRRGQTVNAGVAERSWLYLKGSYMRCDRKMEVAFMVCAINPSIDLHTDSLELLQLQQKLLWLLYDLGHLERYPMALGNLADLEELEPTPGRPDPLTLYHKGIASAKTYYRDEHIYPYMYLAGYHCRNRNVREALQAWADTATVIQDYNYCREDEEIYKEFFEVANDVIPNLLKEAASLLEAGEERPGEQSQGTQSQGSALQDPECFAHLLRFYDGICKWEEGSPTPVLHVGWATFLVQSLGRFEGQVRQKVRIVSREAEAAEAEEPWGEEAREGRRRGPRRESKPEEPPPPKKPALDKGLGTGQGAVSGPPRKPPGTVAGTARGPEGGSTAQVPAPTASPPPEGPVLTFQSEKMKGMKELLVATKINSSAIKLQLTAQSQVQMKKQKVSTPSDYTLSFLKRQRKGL

SMILES	outcome
CCCCn1c(=O)c(C(=O)Nc2ccsc2C(=O)OC)c(O)c2ccccc21	inactive; negative
c1cc2cc(c1)C[n+]1ccc(c3ccccc31)NCc1ccc(cc1)CNc1cc[n+](c3ccccc13)C2	inactive; negative

Reference: PubChem BioAssay AID2781 (National Center for Advancing Translational Sciences (NCATS), 2010)
